In all, about 5,800 sequences were measured (“enrichment r”: median about 0.68, highest 2% from about 11 on). Only a selection was taken, and the highest values are over-represented in it overall.

Sequences and labels used below:
T1: UNK ZnF1-6 (called full-length) (human, UniProt Q9C0B0 30-357)
T1 sequence: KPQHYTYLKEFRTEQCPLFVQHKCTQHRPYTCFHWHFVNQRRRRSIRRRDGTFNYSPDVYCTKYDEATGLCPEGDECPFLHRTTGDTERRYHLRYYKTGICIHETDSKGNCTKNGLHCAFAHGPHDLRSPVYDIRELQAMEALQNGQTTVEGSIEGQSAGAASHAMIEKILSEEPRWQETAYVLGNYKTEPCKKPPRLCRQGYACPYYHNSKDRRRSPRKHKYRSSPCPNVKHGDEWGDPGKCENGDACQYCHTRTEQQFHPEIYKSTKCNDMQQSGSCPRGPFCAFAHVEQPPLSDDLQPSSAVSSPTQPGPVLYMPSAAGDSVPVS

B1: chr10:113908677:113908778:+|3pUTR|ENSG00000196865|unk|FALSE|bound_elsewhere (ssRNA)
RNA: GGGAGUUCUACAGUCCGACGAUCAGCUAUGCUCCUUACUUACUUCUUUUAUUAUAAACAAAUUCCUUUGCUUUGGCUGAUACUAGCUGAGUCAUUGAUCAUCAUUGGUACCAUGAUAUUGUAAUCUAUGCUGCUAUUUGGCACCAACAGAGGAUUGAGCAUCA
B2: chr5:113014749:113014850:+|3pUTR|ENSG00000172795|msi1|total|mutant (ssRNA)
RNA: GGGAGUUCUACAGUCCGACGAUCUAAAAAUCCUUUUUUACAGUGGUAUCCACAAAAUACUUCUCUGCUUAUAAAUGUUAUUGCCGAAAUCUUUAUUCUGUGCCGGCCGCCUAUUUAAUUGGGUUCCACUGAACCUCAUGGGACCAACAGAGGAUUGAGCAUCA
B3: chrX:51682015:51682831:-|CDS|ENSG00000283093|control|control|control (ssRNA)
RNA: GGGAGUUCUACAGUCCGACGAUCCAGUGCCCCCGGGUCCAAGUCGGGGUCGGGAGCCACGCGGCGGCCAAGAGGUGGCUGGGUAGGUGGCGACGGAAGCGCCGCUGGCGGCGGGUCCGGAAGGCGGGCCCCAGAGACCUGCUGCAACAGAGGAUUGAGCAUCA
B4: chr10:87746157:87746259:+|3pUTR|ENSG00000198682|unk|FALSE|unique (ssRNA)
RNA: GGGAGUUCUACAGUCCGACGAUCAACUGAAGACCAAAUCUUAGCAGGUAAAAGCAAUAUUCUUAUACAUUUCAUAAUAAAAUUAGCUCUAUGUAUUUUCUACUGCACCUGAGCAGGCAGGUCCCAGAUUUCUUAAGGCUUUGUCAACAGAGGAUUGAGCAUCA
B5: chr12:100626600:100626701:+|3pUTR|ENSG00000139354|unk|FALSE|unique (ssRNA)
RNA: GGGAGUUCUACAGUCCGACGAUCAAUUUUAUCAUCAAGUAUUCCCUUAUAAAACCAAGUAACACUUCUUUAUCAGUAACUUUUAGAACUUAAAAGAAAGCAAAAAGUAAAUGGAAUUGUAGGCAAUUUAUGAAUCCUAGUAGACAACAGAGGAUUGAGCAUCA
B6: chr6:89631235:89631336:+|3pUTR|ENSG00000135299|msi1|FALSE|unique (ssRNA)
RNA: GGGAGUUCUACAGUCCGACGAUCUGAAGUUUGAAAGCUCAGAUUAAGCAAGCCAUGCCAAGAAACUGGACGAUGUGUAAGCCUAGACUCUAAAAUUCAAGAUGUGUGAAAUAAUAUAAGUCAAAAGCAAGAAAAACGUAAUCCCAACAGAGGAUUGAGCAUCA
B7: chr5:141515350:141515460:-|3pUTR|ENSG00000131504|msi1_unk|FALSE|overlapping (ssRNA)
RNA: GGGAGUUCUACAGUCCGACGAUCCUCAGCUUUCCAUCCCCAGCUAGGAAGAAAGAAUGGCACUCUUGGGCUUGGCCCAGAAUUAGAGUUAUUAGAGCAAGAGAGAGCUUAGGAAGCAUGAGGGCAACUAUAGUGAGGCCUUAUCAACAGAGGAUUGAGCAUCA
B8: chr17:21001410:21001511:-|3pUTR|ENSG00000124422|msi1_unk|FALSE|overlapping (ssRNA)
RNA: GGGAGUUCUACAGUCCGACGAUCUAGUACAACUUUUAGACACAGAAAUCUGAAUGACAUAUAUUGUUCUGUGUCAAGAAACUUAGAUUUUUUUUUUAACUAUUUAAAAACGUGAAACCUAUUCUUAGCUCACAGGCCAUGGAGCAACAGAGGAUUGAGCAUCA
B9: chr7:127374855:127374969:-|CDS|ENSG00000048405|unk|FALSE|unique (ssRNA)
RNA: GGGAGUUCUACAGUCCGACGAUCCCUAGAAGCCAUAUAUCCAAGUGUGGACAAACGAGAAUAUAUUAUUAAGCUAGAACCCAUAGAAACUAAUCAAAAUGCAGUAUUUCAAUAUAUUUCGAGGACUGAUAAUCCUAUUGAAGUCAACAGAGGAUUGAGCAUCA
B10: chr6:39540002:39540221:-|CDS|ENSG00000164627|control|control|control (ssRNA)
RNA: GGGAGUUCUACAGUCCGACGAUCCCACUUGGCUGGCAUGGAUAGACGUGAAUUCAGACAGUCCCAGAGCCCACCCUUCCGCCUAGGAAACCCAGAAGAAGGUCAAAGAAUGCGACUAUCCUCAGCUCCCUCACAGGCCCAGGACAACAGAGGAUUGAGCAUCA
B11: chr5:111496093:111496242:-|3pUTR|ENSG00000164211|unk|FALSE|unique (ssRNA)
RNA: GGGAGUUCUACAGUCCGACGAUCUUUACAUGUAUAGUUAAAUAUUAAAAUUCAUCUCUUGCAGUUCAAUAAAAGCUAUAGUAUAGAUUUUAUUUUUAAGAAGUUUAUAUAAUUCUUUUGUGAACCAAUAUGUAAAACUAGAAUCAACAGAGGAUUGAGCAUCA
B12: ENSG00000156687:stop:overlap|stop_codon|ENSG00000156687|stop_codon|NA|stop_codon (ssRNA)
RNA: GGGAGUUCUACAGUCCGACGAUCACAUUUCAGAAUCCCAGCUUGAUGAAGCCGACUUCAACUACAGCAGGCAAAAUGGACUCUAGUCCACUUCCUCCCAUGAGACAGAGUGAUGGCCAGCUUGGGGACAUUUGCUUUAAAUGGCAACAGAGGAUUGAGCAUCA
B13: chr6:96891104:96891324:-|CDS|ENSG00000123545|unk|FALSE|unique (ssRNA)
RNA: GGGAGUUCUACAGUCCGACGAUCUAAUCAUAAGCUUUUCCCAGAAACCUGGACUGCUGAGAAAAUAAUGCAGGAAUACCAGUUAGAACAGAAAGAUGUGAAUUCUCUUCUUAAAUAUUUUGUUACUUUUGAAGUCGAAAUCUUCAACAGAGGAUUGAGCAUCA
B14: chr4:54297753:54297953:+|3pUTR|ENSG00000134853|msi1|FALSE|unique (ssRNA)
RNA: GGGAGUUCUACAGUCCGACGAUCUUUUUAUGAUGACAAUCAAAGCCGGCCUGAGAAACACUAUUUGUGACUUUUUAAACGAUUAGUGAUGUCCUUAAAAUGUGGUCUGCCAAUCUGUACAAAAUGGUCCUAUUUUUGUGAAGACAACAGAGGAUUGAGCAUCA
B15: chr3:120327094:120327202:-|3pUTR|ENSG00000163428|unk|FALSE|unique (ssRNA)
RNA: GGGAGUUCUACAGUCCGACGAUCGAAGAGAAGUCACCAAACACCUAGGGACAGUCCUAGGCCUAGAAAGCCCUUUAAAGUAAUAGUGAAUUGUUUUAAAAUUAAGUUAUUGAGUGGCCUACUGACUACCAUCCAAAAACCUUUCAACAGAGGAUUGAGCAUCA
B16: chr10:87814449:87814585:-|CDS|ENSG00000138138|unk|FALSE|bound_elsewhere (ssRNA)
RNA: GGGAGUUCUACAGUCCGACGAUCUUUAAUUUUCCGUUUGACAAUAUUUGGUGCAGUGACAUACUUUACUAUCAAAUGGAUGGUAGAUGCAAUUGAUCCAACCAGAAAGCAAAAAGUAGAAGCUCAGAAACAGGUAUGAUUGAACAACAGAGGAUUGAGCAUCA
B17: ENSG00000104805:stop:overlap|stop_codon|ENSG00000104805|stop_codon|NA|stop_codon (ssRNA)
RNA: GGGAGUUCUACAGUCCGACGAUCAGUUGAAGGAGGUGUGGGAGGAGCUGGAUGGACUGGACCCCAACAGCAUCCCAAAGUGCUAGGAUUACAGGCGUGAGUCACUGCGCCCGGCCUCGAAAGCCCUUUCUCUAUGGUGGAUCACAACAGAGGAUUGAGCAUCA
B18: chr2:45599705:45599806:-|CDS|ENSG00000068784|msi1|total|mutant (ssRNA)
RNA: GGGAGUUCUACAGUCCGACGAUCCUCAUAUGUUCUCUUUGUGGUUUGACCGAACCGCUCUGUGGCUAUUGCUGAUACUGCUUCCGAAGACAGAAAAAAUAAAUUGGAUACUGUACAGACUCUGAAAACAGCCAAGACAAAACACAACAGAGGAUUGAGCAUCA
B19: chr1:93365539:93365640:+|3pUTR|ENSG00000117505|unk|FALSE|unique (ssRNA)
RNA: GGGAGUUCUACAGUCCGACGAUCAGGAGGCAAAAUUGCACCCUGUUGAAAACCACCACCUUAGAUCAUCUAGGUUUUACUUUUAGGAUAAGACACUUGAGGGAAAGGCUGUGAAACUGAACCUCUGUUAGAAGCAACACACAGCAACAGAGGAUUGAGCAUCA
B20: chr2:171983412:171983537:+|3pUTR|ENSG00000128708|unk|total|mutant (ssRNA)
RNA: GGGAGUUCUACAGUCCGACGAUCUGAUGACUUUAAUUUUAAAAUCUUGUGACAUUUUGCUUAUACUAAAAGUUAUCUAUCUUCCGUUGAAUAUUUUCUUUUGGAGAGAUUGUAUAUUUUAAAAUACUGUUCCGAGUUUAUGAGCAACAGAGGAUUGAGCAUCA
B21: chr19:41330322:41331077:-|three_prime_utr|ENSG00000105329|control|control|control (ssRNA)
RNA: GGGAGUUCUACAGUCCGACGAUCGUCUGCACUAUUCCUUUGCCCGGCAUCAAGGCACAGGGGACCAGUGGGGAACACUACUGUAGUUAGAUCUAUUUAUUGAGCACCUUGGGCACUGUUGAAGUGCCUUACAUUAAUGAACUCCAACAGAGGAUUGAGCAUCA
B22: chr12:88196262:88196297:+|3pUTR|ENSG00000139324|msi1_unk|FALSE|overlapping (ssRNA)
RNA: GGGAGUUCUACAGUCCGACGAUCUGUAUACUUGUUUUUAACUUUAAAUGUAAUUUUUAAUCAGGUAAAGUUUGACACAUGUAUAGCUACAUACACACAUUUUUAAUGGUGCUCAUAUAUACUGUAUUUUUUGUUGUUUAGUUUCAACAGAGGAUUGAGCAUCA

This assay concerns the target T1, UNK ZnF1-6 (called full-length). Kind of assay: nsRBNS (natural sequence RNA bind-n-seq); RBNS binding buffer (assumed for nsRBNS): 25 mM Tris pH 7.5, 150 mM KCl, 3 mM MgCl2, 0.01% Triton X-100, 500 ug/ml BSA, 20 U/ml SUPERase-In, 4 C; UNK is unkempt and MSI1 is Musashi-1; names of the RNAs are library labels; protein concentration not given here; high values mean tight binding.
For the molecule B1, the binding signal is 3.85 enrichment R. Next, B2: 0.567 enrichment R. Next, B3: 6.11 enrichment R.

B4: the binding signal worked out at 18.7 enrichment R. Next, B5: 4.55 enrichment R; B6: 0.227 enrichment R; B7: 13.3 enrichment R. On to B8, for which the binding signal came out at 24.9 enrichment R. For the molecule B9, the binding signal was 18.1 enrichment R. The figure for B10 is 0.794 enrichment R; for B11 it is 2.13 enrichment R; for B12 it is 0.56 enrichment R. As for B13, the binding signal came to 0.645 enrichment R. B14 gave a binding signal of 0.454 enrichment R.

As for B15, the binding signal was 3.46 enrichment R. In turn, B16 returned a binding signal of 0.395 enrichment R. In the case of B17, the binding signal was determined as 0.682 enrichment R. Next, B18: 0.362 enrichment R; B19: 5.47 enrichment R; B20: 0.599 enrichment R. Turning to B21, the binding signal was 2.74 enrichment R.

The molecule B22 came in with a binding signal of 3.56 enrichment R.

Source of the values: publication PMC12136788.
